The supplement of paper PMC6992640
± gives the standard deviation of the averaged measurements.

Experiments:
Assay in all cases: cell viability (% of vehicle); higher = less cytotoxic
Conditions in all cases: 10 µM; 72 h
HCI03 = system: HCI03 (cells of an ER-positive luminal breast cancer xenograft)
HCI09 = system: HCI09 (cells of a triple-negative luminal androgen receptor type breast cancer xenograft)
HCI13 = system: HCI13 (cells of an ER-positive luminal breast cancer xenograft)
WHIM2 = system: WHIM2 (cells of a triple-negative basal-like breast cancer xenograft)
HCI01 = system: HCI01 (cells of a triple-negative basal-like breast cancer xenograft)
HCI11 = system: HCI11 (cells of an ER-positive luminal breast cancer xenograft)
HCI16 = system: HCI16 (cells of a triple-negative basal-like breast cancer xenograft)
WHIM30 = system: WHIM30 (cells of a triple-negative basal-like breast cancer xenograft)
UCD52 = system: UCD52 (cells of a triple-negative basal-like breast cancer xenograft)
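Further: PDX cells carrying CMV promoter-driven luciferase, viability read as total photon flux per second by IVIS imaging following D-luciferin, vehicle control 0.1% DMSO.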

SMILES	cell viability (HCI03)	cell viability (HCI09)	cell viability (HCI13)	cell viability (WHIM2)	cell viability (HCI01)	cell viability (HCI11)	cell viability (HCI16)	cell viability (WHIM30)	cell viability (UCD52)
Nc1ccccc1NC(=O)c1ccc(CNC(=O)OCc2cccnc2)cc1 [Entinostat (MS-275,SNDX-275)]	109	119 ± 130	58.7 ± 7.4	75.7 ± 17					
O=C(C=CC=Cc1ccc2c(c1)OCO2)N1CCCCC1 [Piperine]				117 ± 0.57	158 ± 4	134	131	111.83 ± 0.044	
CC12CCC(=O)C=C1C1CC1C1C2CCC2(C)C1C1CC1C21CCC(=O)O1 (stereo not drawn) [Drospirenone]	150	178 ± 190	84.8 ± 24	39.5 ± 12					
O=c1c(-c2ccc(O)cc2)coc2cc(O)ccc12 [Daidzein]	155			119 ± 7.2	146 ± 37	114	180		149 ± 13
CCCCOc1ccc(CC(=O)NO)cc1 [Bufexamac]		140 ± 6.6	141 ± 35	112 ± 2.7	182.8 ± 1.2	173		102 ± 3.6	148 ± 29
CCn1cc(C(=O)O)c(=O)c2cnc(N3CCCC3)nc21 [Piromidic Acid]		132 ± 5	171 ± 27		151 ± 52	110	125		145 ± 4.4
CC(=O)c1c(C)c2cnc(Nc3ccc(N4CCNCC4)cn3)nc2n(C2CCCC2)c1=O.O=S(=O)(O)CCO		78 ± 29	179 ± 75	103 ± 13	154 ± 77	154	180	145 ± 2.8	105 ± 7.7
Cc1[nH]c2ccccc2c1CCNCc1ccc(C=CC(=O)NO)cc1 [Panobinostat (LBH589)]	130	68.3 ± 34	45 ± 8.7	36.5 ± 3					
Cc1cnc(Nc2ccc(OCCN3CCCC3)cc2)nc1Nc1cccc(S(=O)(=O)NC(C)(C)C)c1	173	133 ± 44	61.6 ± 12	43.8 ± 0.93		138	161		196 ± 55
O=C(O)C1=CC(=NNc2ccc(S(=O)(=O)Nc3ccccn3)cc2)C=CC1=O [Sulfasalazine]	124	119 ± 9.1	161 ± 27	105 ± 8.7		137	180	181 ± 26	100 ± 5
O=c1[nH]c(=O)n(C2CC(O)C(CO)O2)cc1I (stereo not drawn) [Idoxuridine]		106 ± 8.6			165 ± 77	106	129	116.3 ± 1.1	112 ± 6.1
Cc1nnc(C(C)C)n1C1CC2CCC(C1)N2CCC(NC(=O)C1CCC(F)(F)CC1)c1ccccc1 (stereo not drawn) [Maraviroc]		95.9 ± 3.6	73.7 ± 15	91.4 ± 26	110 ± 12	129	163	123 ± 18	88.8 ± 1.3
CCN(CC)CCNC(=O)c1ccc(N)cc1.Cl [Procainamide HCl]		108 ± 4.1	98 ± 2.4	110 ± 10	110 ± 3.9	95.8	116	197 ± 10	100 ± 7.8
COc1ccccc1Oc1c(NS(=O)(=O)c2ccc(C(C)(C)C)cc2)nc(-c2ncccn2)nc1OCCO.O [Bosentan Hydrate]	124	87.8 ± 26	172 ± 36	87.1 ± 8.3		101		184 ± 2.7	125 ± 8.9
O=c1oc2cc(O)ccc2s1 [Tioxolone]		87.9 ± 13	85.9 ± 17	129 ± 28	115.5 ± 0.72	96.8	172	145 ± 30	109.1 ± 0.84
CCC(CO)Nc1nc(NCc2ccccc2)c2ncn(C(C)C)c2n1 (stereo not drawn) [Roscovitine (Seliciclib,CYC202)]		55.1 ± 22	77.4 ± 2.6	90.4 ± 1.3	80.4 ± 47	176	138	123 ± 4.2	145 ± 25
Nc1nc(NC2CC2)c2ncn(C3C=CC(CO)C3)c2n1.O=S(=O)(O)O (stereo not drawn) [Abacavir sulfate]			134 ± 16	128 ± 5.2	161 ± 13	139	157		196 ± 5.3
C#Cc1cccc(Nc2ncnc3cc(OC)c(OCCCCCCC(=O)NO)cc23)c1	105	22.1 ± 10	77.52 ± 0.49	44.4 ± 5		4.55			
CN(C)Cc1c(C(=O)NCCOc2ccc(C(=O)NO)cc2)oc2ccccc12	128	70.8 ± 49	56.1 ± 17	80.6 ± 8.5		9.68			
N#CCC(C1CCCC1)n1cc(-c2ncnc3[nH]ccc23)cn1 (stereo not drawn)	185	106 ± 19	76.1 ± 14	134 ± 12		129	106	187.4 ± 1.7	117.7 ± 0.47
O=C(C=Cc1cccc(S(=O)(=O)Nc2ccccc2)c1)NO [Belinostat (PXD101)]	104	39.6 ± 33	55.1 ± 25	43.7 ± 1.1		6.42			
Cn1cnc2c(F)c(Nc3ccc(Br)cc3Cl)c(C(=O)NOCCO)cc21 [AZD6244 (Selumetinib)]	83.9	82.9 ± 23	92.21 ± 0.79	79.7 ± 8.5		112			84.4 ± 13
C[C@@H]1C\C=C/C=C\C=C/C=C\[C@H](O[C@@H]2O[C@H](C)[C@@H](O)[C@H](N)[C@@H]2O)C[C@@H]2O[C@](O)(C[C@@H](O)C[C@H]3O[C@@H]3/C=C\C(=O)O1)C[C@H](O)[C@H]2C(=O)O [Natamycin]	137	121 ± 19	144.5 ± 1.4	103 ± 9.2		146		199 ± 34	156 ± 48
CC(C)Cc1ccc(C(C)C(=O)O)cc1.NCCCCC(N)C(=O)O (stereo not drawn) [Ibuprofen Lysine]	130	106 ± 12	131 ± 6.2	84.8 ± 3.6		138	162	170 ± 23	132 ± 29
Cl.Nc1ccc(N=Nc2ccccc2)c(N)n1 [Phenazopyridine HCl]				191 ± 47	196 ± 12	136	200		
